An excerpt weighted towards active compounds, which were near 11% of everything screened.
Tau fluor cs = counter-screen for tau fibril formation inhibitors; tau K18 P301L Alexa594 fluorescence, heparin fibrillization; Potency, µM (highest dose often 57.7 µM), for inactives: at the top dose activity change, negative = decrease; 0.93% of 280,000 active; AID 1463; further: potency means the concentration at half of the fitted maximal effect; nearly all actives have a fitted effect of over 55% in size
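Human K18 P301L tau (15 uM unlabeled plus 0.24 uM Alexa 594-labeled, final) in 100 mM sodium acetate pH 7 was mixed with compound and 20 uM heparin and incubated 6 hr at 37 C.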
G9a inh = G9a (human) methyltransferase inhibition; Q96KQ7; G9a H3K9 monomethylation, AlphaScreen, 2 h; Potency, µM (highest dose often 102 µM), for inactives: at the highest dose activity, negative = inhibition, hits mostly inhibitors; 8.8% of 350,000 active; AID 504332; further: potency means the concentration at half of the fitted maximal effect; nearly all actives have a fitted effect of over 75% in size
Target sequence (Q96KQ7 913-1193 limits assumed): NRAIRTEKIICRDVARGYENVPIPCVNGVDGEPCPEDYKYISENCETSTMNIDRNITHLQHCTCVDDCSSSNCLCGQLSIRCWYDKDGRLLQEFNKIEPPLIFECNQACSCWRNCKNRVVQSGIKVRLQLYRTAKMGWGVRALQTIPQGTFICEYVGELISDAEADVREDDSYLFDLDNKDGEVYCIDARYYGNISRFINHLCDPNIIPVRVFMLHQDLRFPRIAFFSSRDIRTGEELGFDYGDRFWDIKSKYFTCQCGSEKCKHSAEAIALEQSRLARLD
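Compounds were preincubated with 20 nM G9a for 15 min, after which biotinylated H3K9 peptide (500 nM) and SAM (20 uM) started a 2 h room-temperature reaction. Monomethylated product was quantified by antibody-based AlphaScreen chemiluminescence.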
Sfp inh = Sfp phosphopantetheinyl transferase inhibition. Q9F4F7. Biochemical Sfp PPTase activity, qHTS. Potency, µM, for inactives: largest response in the series, negative = inhibition, actives largely listed as inhibitors. 3.5% of 310,000 active. AID 1490;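 further: the enzyme is Sfp with the accession as filed and its product quenches rhodamine fluorescence; potency means the concentration at half of the fitted maximal effect; 0% = enzyme reaction without inhibitor and -100% = no enzyme wells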
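Compounds were incubated with enzyme (final 15 nM) for 15 min at room temperature before substrate addition started the reaction. Fluorescence at 525 nm excitation, 598 nm emission was recorded immediately and after 30 minutes.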
Tau fibril FP = inhibitors of human tau fibril formation; P10636; K18 P301L tau heparin fibrillization, Alexa594 FP, 6 h; Potency, µM (doses to about 57.7 µM), inactives show at the top dose activity, negative = inhibition, most hits filed as inhibitors; 0.39% of 280,000 active; AID 1468; further: potency means the concentration at half of the fitted maximal effect; nearly all actives have a fitted effect of over 55% in size
Target sequence (P10636 561-689 P618L limits assumed): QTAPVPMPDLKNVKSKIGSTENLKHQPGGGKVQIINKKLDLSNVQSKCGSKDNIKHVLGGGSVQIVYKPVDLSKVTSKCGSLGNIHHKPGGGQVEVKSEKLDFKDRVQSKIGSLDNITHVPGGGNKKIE
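Compound effects on tau fibrillization are measured by Alexa 594 fluorescence polarization (ex 555, em 632 nm). K18 P301L tau is used at 15 uM with 0.24 uM labeled tracer, and 20 uM heparin induces aggregation over 6 hr at 37 C.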
Tau ThT inhib = inhibitors of human tau fibril formation, thioflavin T binding; P10636; recombinant tau K18 P301L (four-repeat tau fragment), heparin-induced fibrillization, ThT fluorescence; Potency, µM (titrated, usually from 57.4 µM), for inactives: top-dose activity, negative = inhibition, actives largely listed as inhibitors; 2.1% of 270,000 active; further: potency means the concentration at half of the fitted maximal effect; nearly all actives have a fitted effect of over 55% in size
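Recombinant human tau K18 fragment […] carrying P301L, 15 uM unlabeled plus 0.24 uM Alexa 594-labeled, was fibrillized with 20 uM heparin in 100 mM sodium acetate pH 7 for 6 hr at 37 C; 30 uM ThT fluorescence read after 1 hr.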
FBPA coupling cs = inhibits coupling enzyme system, counter-screen for aldolase hits; AID 2472; 0.67% of 290,000 active; activity change, negative = inhibition, % at 58.2 µM, hits read low; coupling enzyme system counterscreen, AmpLite Red fluorescence; in the data active means activity change below about -30%
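Fluorescence at 525 nm excitation and 598 nm emission measured inhibition of the coupled detection system without aldolase. Compounds (at 57.5 uM final) were preincubated 10 min at room temperature with coupling enzyme reagent before a 20 min substrate/AmpLite Red step.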
Active calls of the source: *; u = inconclusive; x = no result shown; [ ] = another dose, or the depositor's remark. Unless noted, the call rests on the fitted dose curve; in most records, active means well fitted curve in the direction sought with a large enough effect; inconclusive means small, poorly fitted or top-dose-only effect, or another doubt; inactive means no such curve, though single readings can be large; an effect the other way counts as inactive or inconclusive. Unless noted, on the % scale 0 is the no-effect control and ±100 the full control effect.

SMILES | Tau fluor cs | G9a inh | Sfp inh | Tau fibril FP | Tau ThT inhib | FBPA coupling cs
Cc1ccc(/C=N/c2sc3c(c2C#N)CCC3)o1 | -13.8% | 17.8µM* | u | 2.9% | u | -6.8
CC(=O)CSc1nc2c(c(=O)[nH]c(=O)n2C)n1Cc1cccc(Br)c1 | x | 22.4µM* | 44.7µM* | x | x | -1.2
O=C(CN(Cc1ccco1)C(=O)c1cccc(F)c1)Nc1ccccc1C(F)(F)F | x | -7.0%[12.7 µM] | x | x | x | x
CCOC(=O)c1ccc(NC(=O)c2c(NCc3ccc(OC)c(OC)c3OC)sc3c2CCC(C)C3)cc1 (centres undefined) | -26.9% | -43.3%[59 µM] | x | -4.7% | u | x
CCN1CCN(Cc2c(O)ccc3c(C)c(-c4ccccc4)c(=O)oc23)CC1 | 0.1% | 3.3%[59 µM] | x | -6.8% | 0.0% | x
O=C(CCCc1nc2ccccc2s1)NNC(=O)CCN1CCN(Cc2ccccc2)CC1 | -2.6% | 35.5µM* | 14.9% | 1.9% | -7.2% | 0.7
Oc1ccc(-c2[nH]ncc2-c2ccc(Cl)cc2)c(O)c1 | u | -6.0% | 0.1% | u | -10.4% | x
Cc1ccc(-c2csc(=Nc3ccc(F)cc3)n2Cc2ccc3c(c2)OCO3)cc1C | -26.9% | 14.1µM* | x | 4.1% | -14.8% | x
COC(=O)c1[nH]c2cc(OC)ccc2c1NC(=O)CCN1CCCCC1 | -0.4% | -4.0%[12.7 µM] | 15.5% | 2.5% | -0.2% | -0.1
CC(=O)N1CCC(=NNc2nc3ccccc3[nH]2)CC1 | -26.4% | 44.7µM* | -59.5% | -5.9% | u | 0.2
Cc1ccc(Cc2c(C)nn(-c3nc(C)c(C(=O)N4CCCCC4C)s3)c2C)cc1 (centres undefined) | -2.4% | 0.5%[59 µM] | x | 14.2% | -8.8% | x
Cc1ccnc(N2CCCC(C(=O)Nc3cccc(C)c3C)C2)n1 (centres undefined) | x | 9.2% | 10.2% | x | x | 4.5
COCCCNC(=O)c1cnn(-c2ccc(F)cc2F)c1C1CCNCC1 | 0.7% | 8.8%[59 µM] | x | -1.9% | 6.0% | x
Nc1nc(Nc2ccccc2)nc2c1ncn2[C@@H]1O[C@H](CO)[C@@H](O)[C@H]1O | x | 32.3%[59 µM] | x | x | x | x
O=C(CNCc1cccc(Cl)c1)N1CCc2ccccc2C1 | x | 14.1µM* | -25.3% | x | x | 1.6
COc1ccc(NC(=O)C2CC(=O)N(CCc3ccc(F)cc3)C2)c(OC)c1 (centres undefined) | x | 9.3% | -3.2% | x | x | -0.4
O=C(Nc1ccc(F)cc1)[C@H](Cc1ccccc1)N1Cc2ccccc2C1=O | -13.1% | -8.5%[59 µM] | x | -5.6% | 1.7% | x
COc1ccc(-c2sc3ccc(OC)cc3c2C#CCCO)cc1 | x | 35.5µM* | -23.2% | x | x | -0.4
O=C(Nc1cccc(S(=O)(=O)N2CCOCC2)c1)c1cccc(S(=O)(=O)N2CCCC2)c1 | x | -43.2% | x | x | x | x
CNC(=O)NC(=O)C(C)OC(=O)c1c2c(nc3ccccc13)/C(=C/c1cccs1)CC2 (centres undefined) | u | -7.5%[59 µM] | 31.6µM* | -2.7% | u | -9.4
C=CCNC(=S)Nc1c(C(=O)OC)[nH]c2cc(OC)ccc12 | 15.0% | 11.2µM* | -4.3% | u | 1.8% | -2.1
CC(C)(C)c1cc(Cl)ccc1OCCOCCN1CCCC1 | x | 25.1µM* | u | x | x | 5.0
CN(C)CCCN(C(=O)c1ccc(S(=O)(=O)N2CCOCC2)cc1)c1nc2cc3c(cc2s1)OCO3 | x | x | -6.4% | x | x | -0.1
NC(=O)NNc1ccccc1 | -5.5% | -19.4%[59 µM] | 11.0% | -7.0% | -9.0% | 4.0
CCCN(CCC)CCOc1cc(C)ccc1C(C)C | -1.2% | 17.8µM* | -50.0% | -4.9% | 1.6% | -2.2
SMILES | Tau fluor cs | G9a inh | Sfp inh | Tau fibril FP | Tau ThT inhib | FBPA coupling cs
COc1cc2ncnc(NCCCN3CCOCC3)c2cc1OC | -5.5% | x | 4.5% | -6.8% | x | -0.9
COc1ccc(-c2csc(NC(C)=O)n2)cc1OC | -9.0% | -13.8%[59 µM] | 50.1µM* | -10.4% | -13.0% | -3.4
CCCCn1c(N)c(N(CCOC)C(=O)c2cnc(C)cn2)c(=O)[nH]c1=O | x | 39.8µM* | x | x | x | x
Cc1ccc(C2C3CSCC=C3C(C#N)=C(N)C2(C#N)C#N)cc1 (centres undefined) | -28.7% | 11.1%[59 µM] | u | u | 20µM* | -6.3
CC(C)(C)c1cc(CN2CCN(CCO)CC2)cc(C(C)(C)C)c1O | 2.1% | u | u | -0.5% | 2.3% | -11.3
O=S(=O)(/C=C/c1ccccc1)N1CCc2ccccc2C1 | x | 37.4% | 13.2% | x | x | 1.4
CC(C)(C)OC(=O)N[C@@H](C(=O)OC(C)(C)C)c1ccc2c(c1)OCO2 | x | 6.6%[0.501 µM] | x | x | x | x
COC(=O)c1ccc(CN2CCN(Cc3ccc(C(=O)OC)o3)CC2)o1 | -4.1% | 11.2µM* | 20.0% | 1.1% | -4.1% | 1.8
CC(=O)Nc1ccc2c(c1)OCCOCCOc1cc(NC(C)=O)ccc1OCCO2 | -7.3% | 50.1µM* | 11.1% | 4.3% | u | -10.3
COc1ccc(C)cc1NC(=O)COc1cc(=O)n(C)c2ccccc12 | -1.4% | -1.5%[59 µM] | x | -6.4% | -1.7% | x
CC(=O)Nc1ccc(NC(=O)CC(NC(=O)c2ccccc2)c2ccccc2)cc1 (centres undefined) | x | 36.1% | -6.5% | x | x | -1.3
CCSc1nnc(NC(=O)CSc2nc3c(cc2C#N)CCCC3)s1 | u | 23.1% | u | 3.3% | 2.82µM* | -1.0
C/C(=N\Nc1ccccc1[N+](=O)[O-])c1ccccc1O | x | 17.8µM* | 12.7% | x | x | 4.3
Clc1ccc(-c2csc(N/N=C/c3cccnc3)n2)c(Cl)c1 | u | u | u | u | u | -2.4

Compound activity from PubChem BioAssay.
